This is one part of a sample in which hits are shown more often than they occur.
ROCK2 blocker = ROCK2 (human) kinase inhibition | 60,000 tested, 0.35% active | purified ROCK2, Kinase-Glo ATP depletion luminescence | inhibition, % at 6 µM | AID 604;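 active = inhibition above the screen-wide mean inhibition plus 3 SD, cut at about 18% in these data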
JNK3 blocker = JNK3 (human) kinase inhibition; P53779; purified JNK3 kinase activity, HTS; 60,000 tested, 0.61% active; inhibition, % at 8 µM; in the data active = inhibition above about 17%
Target sequence (P53779 whole entry, looked up): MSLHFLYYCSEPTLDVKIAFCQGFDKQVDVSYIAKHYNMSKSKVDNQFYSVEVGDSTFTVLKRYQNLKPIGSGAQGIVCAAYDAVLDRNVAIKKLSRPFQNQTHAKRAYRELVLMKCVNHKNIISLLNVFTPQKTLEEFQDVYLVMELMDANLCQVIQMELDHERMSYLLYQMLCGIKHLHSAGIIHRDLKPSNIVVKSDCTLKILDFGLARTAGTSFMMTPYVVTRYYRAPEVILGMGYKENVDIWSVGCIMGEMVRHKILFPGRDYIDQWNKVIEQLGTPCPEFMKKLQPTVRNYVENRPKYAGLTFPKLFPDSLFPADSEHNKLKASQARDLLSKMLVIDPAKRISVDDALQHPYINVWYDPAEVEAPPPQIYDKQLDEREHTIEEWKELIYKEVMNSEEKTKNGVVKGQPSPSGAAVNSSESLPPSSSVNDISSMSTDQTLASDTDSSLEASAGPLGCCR
D1 allo mod = allosterically modulates the human D1 dopamine receptor. 58,000 tested, 5.9% active. P21728. HEK293 D1, CRE-luciferase, dopamine EC30 potentiation; actives deviate in either direction. AID 641. B-score at 10 µM;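 active = luminescence count or its row- and column-corrected plate score outside the 99.7% band of the plate's sample wells, on either side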
hDAT+cocaine = modulates human dopamine transporter uptake under cocaine; 110,000 tested, 1.3% active; AID 449768; B-score at 10 µM; Q01959; LLC-PK1 hDAT cells, [14C]-dopamine uptake with cocaine IC80; actives deviate in either direction;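 active = Z score or B-score, a plate-position-corrected score, falls beyond the plate's 99.7% confidence bounds, in either direction; inactive = both scores lie inside the 99.7% bounds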
PKA kinase inh = blocks human protein kinase A activity; P17612; AID 524; 65,000 tested, 0.1% active; PKA Kemptide phosphorylation, Kinase-Glo ATP luminescence; inhibition, % at 6 µM;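 active = inhibition above the screen-wide mean inhibition plus 3 SD, cut at about 21% in these data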
D1 mod confirm = confirmation of human D1 dopamine receptor allosteric modulators | luminescence at 10 µM | HEK293 D1 CRE-luciferase, dopamine EC30 potentiation; stronger effect = higher value | shares compounds with D1 allo mod | AID 642 | 2,200 tested, 88% active;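 active = luminescence in either of two replicates above the same-plate mean plus 3 SD of the low-dose dopamine control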
D1 ag no DA = D1 (human) signaling in absence of dopamine; shares compounds with D1 allo mod; HEK293 D1 CRE-luciferase, luminescence, no dopamine; stronger effect = higher value; luminescence at 10 µM; 1,900 tested, 0.8% active; AID 646; in the data active = luminescence above about 3900
Isoprot counter = alters isoproterenol CRE-luciferase response in HEK293 cells | shares compounds with D1 allo mod | HEK293 D1 CRE-luciferase, isoproterenol EC30 counter-screen | calls only at 10 µM | 2,200 tested, 63% active | AID 647;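 active = luminescence in either replicate above plate mean of wells with a partly effective reference agonist dose plus 3 SD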;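 note: isoproterenol raises cAMP through native beta-adrenoceptor Gs so signal bypasses D1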
Numbers stand for hits.

Screening CCN(CC)C(=O)c1cnn(-c2ccccc2)c1NC(=O)c1cccs1 returned hDAT+cocaine inactive.
Screening Cn1c(=O)[nH]c(=O)c2c1nc(NC1CCCCC1)n2Cc1ccccc1 returned ROCK2 blocker inactive, JNK3 blocker inactive, D1 allo mod 6.81, hDAT+cocaine inactive, PKA kinase inh inactive, D1 mod confirm 8436, D1 ag no DA inactive and Isoprot counter active.
CC1(c2nnc(-c3ccncc3)o2)CC(c2ccccc2)=NO1 (configuration not stated) was read as hDAT+cocaine inactive.
Screening CCNc1nc(NC(C)(C)C)nc(N2CCCC2)n1 returned hDAT+cocaine inactive.
Cc1ccc(NC(=O)c2ccccc2N(C)S(C)(=O)=O)cc1C was read as hDAT+cocaine inactive.
`COC(=O)C1=C(NC(=O)c2ccc(C)cc2)CCS1` gave hDAT+cocaine inactive.
For COc1cccc(-c2nnc(SCC(=O)Nc3cc(C)on3)o2)c1 the results were ROCK2 blocker inactive, JNK3 blocker inactive, D1 allo mod 5.69, hDAT+cocaine inactive, PKA kinase inh inactive, D1 mod confirm 6316, D1 ag no DA inactive and Isoprot counter inactive.
`COc1ccc(-c2ccc(SCC(=O)Nc3cc(C)on3)nn2)cc1OC` gave ROCK2 blocker inactive, JNK3 blocker inactive, D1 allo mod 5.76, hDAT+cocaine inactive, PKA kinase inh inactive, D1 mod confirm 23296, D1 ag no DA inactive and Isoprot counter active.
For COc1ccccc1-c1cc(C2CC2)nc(N)c1C#N the results were ROCK2 blocker inactive, JNK3 blocker inactive, D1 allo mod 9.4, hDAT+cocaine inactive, PKA kinase inh inactive, D1 mod confirm 11344, D1 ag no DA inactive and Isoprot counter active.
Screening CC(C)Cn1nc(NC(=O)C2CCCO2)c2cc3ccccc3nc21 (configuration not stated) returned ROCK2 blocker inactive, JNK3 blocker inactive, D1 allo mod 11.7, PKA kinase inh inactive, D1 mod confirm 16892 and Isoprot counter active.
Screening Cc1ccnc(SCCn2c(Br)nc3c2c(=O)n(C)c(=O)n3C)n1 returned ROCK2 blocker inactive, JNK3 blocker inactive, D1 allo mod inactive and PKA kinase inh inactive.
`Cc1nnc2c(NC(C)C)nc3ccccc3n12` gave ROCK2 blocker inactive, JNK3 blocker inactive, D1 allo mod 16, hDAT+cocaine inactive, PKA kinase inh inactive, D1 mod confirm 12020, D1 ag no DA inactive and Isoprot counter active.
Screening CSc1ccccc1C(=O)N1CCOCC1 returned ROCK2 blocker inactive, JNK3 blocker inactive, hDAT+cocaine inactive and PKA kinase inh inactive.
`CCCCNC(=O)C1CCCN1C(=O)Nc1cccc(OC)c1` (configuration not stated) gave ROCK2 blocker inactive, JNK3 blocker inactive, D1 allo mod 30.2, hDAT+cocaine inactive, PKA kinase inh inactive, D1 mod confirm inactive, D1 ag no DA inactive and Isoprot counter inactive.
O=C(Nc1ncc2c(n1)CC(c1ccccc1)CC2=O)c1ccco1 (configuration not stated) was read as ROCK2 blocker inactive, JNK3 blocker inactive, D1 allo mod inactive, hDAT+cocaine inactive and PKA kinase inh inactive.
`COC(=O)C(C#N)c1nc2ccccc2nc1N1CCCC1` (configuration not stated) gave ROCK2 blocker inactive, JNK3 blocker inactive, D1 allo mod 5.48, hDAT+cocaine inactive, PKA kinase inh inactive, D1 mod confirm 9832 and Isoprot counter active.
For NC1=NC(c2ccc(Cl)cc2)n2c(nc3ccccc32)N1 (configuration not stated) the results were ROCK2 blocker inactive, JNK3 blocker inactive, D1 allo mod 9.1, hDAT+cocaine inactive, PKA kinase inh inactive, D1 mod confirm 11876, D1 ag no DA inactive and Isoprot counter inactive.
For COc1cc(C)c(Cl)cc1S(=O)(=O)N(C)C the results were ROCK2 blocker inactive, JNK3 blocker inactive, hDAT+cocaine inactive and PKA kinase inh inactive.
